From the supplement of paper PMC13380429

Test system: Vero E6 infected with SARS-CoV-2
Assay: inhibition of SARS-CoV-2 cytopathic effect; higher = more antiviral protection, active = above 15
Details: 48 h

Measured: inhibition of SARS-CoV-2 cytopathic effect

Cc1nn(C)c2nc(NNC(=O)Nc3cc(Cl)nc(Cl)c3)cc(C(C)C)c12
inactive: 1 nM -4.74% | 8.33 nM -3.45% | 100 nM -2.8% | 833.33 nM -1.22% | 10000 nM 1.05%

CNC(=O)c1nn(C)c2c1C(C)(C)Cc1cnc(Nc3ccc(N4CCN(C)CC4)cc3)nc1-2
inactive: 1 nM 0.32% | 8.33 nM 0.79% | 100 nM 1.17% | 833.33 nM -4.6% | 10000 nM -10.3%

CC(C[N+](C)(C)C)OC(N)=O (stereo not given) [bethanechol]
inactive: 1 nM -5.4% | 8.33 nM 2.96% | 100 nM -4.87% | 833.33 nM -5.89% | 10000 nM -6.25%

NCCS(=O)(=O)O [taurine]
inactive: 1 nM -2.1% | 8.33 nM -0.91% | 100 nM -1.56% | 833.33 nM 0.1% | 10000 nM -0.28%

c1cnc(NCc2ccc(CNc3ncccn3)cc2)nc1
inactive: 1 nM -2.38% | 8.33 nM -1.7% | 100 nM -0.65% | 833.33 nM -1.46% | 10000 nM -0.62%

Nc1ccc(C(=O)Oc2ccccc2)c(O)c1 [phenyl-aminosalicylate]
inactive: 1 nM -11% | 8.33 nM -5.77% | 100 nM -10.6% | 833.33 nM -10.7% | 10000 nM -9.73%

O=C1NCN(c2ccccc2)C12CCN(CCCC(c1ccc(F)cc1)c1ccc(F)cc1)CC2 [fluspirilene]
inactive: 1 nM 0.39% | 8.33 nM -2.06% | 100 nM -3.28% | 833.33 nM -5.63% | 10000 nM 10.3%
